Values without a mark were called inactive. Inconclusive results are not listed. The source made the active and inactive calls. Calls come from the whole dose curve; as a rule, active = well fitted curve in the direction sought with a large enough effect; inconclusive = small, poorly fitted or top-dose-only effect, or another doubt; inactive = no such curve, though single readings can be large; an effect the other way counts as inactive or inconclusive.
Molecular target: Cytochrome P450 3A4 (Homo sapiens) (UniProt P08684)
Sequence (P08684 whole entry, looked up): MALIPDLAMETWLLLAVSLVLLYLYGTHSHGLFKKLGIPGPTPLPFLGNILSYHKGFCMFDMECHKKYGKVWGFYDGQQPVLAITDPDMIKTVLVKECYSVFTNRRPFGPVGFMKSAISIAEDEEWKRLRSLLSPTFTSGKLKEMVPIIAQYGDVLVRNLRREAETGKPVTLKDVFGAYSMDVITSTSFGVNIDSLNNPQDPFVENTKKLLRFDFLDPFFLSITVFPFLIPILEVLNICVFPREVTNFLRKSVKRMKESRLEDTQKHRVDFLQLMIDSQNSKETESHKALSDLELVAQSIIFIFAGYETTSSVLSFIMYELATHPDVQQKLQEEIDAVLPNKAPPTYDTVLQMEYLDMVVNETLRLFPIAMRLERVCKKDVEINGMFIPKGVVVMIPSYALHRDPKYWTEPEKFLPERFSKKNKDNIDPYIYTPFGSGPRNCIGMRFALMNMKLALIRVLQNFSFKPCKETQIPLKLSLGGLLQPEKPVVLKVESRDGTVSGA
Test: qHTS Assay for Activators of Cytochrome P450 3A4 (AID 885); note: nearly all actives have a fitted effect of over 65% in size
Details: recombinant CYP3A4, Luciferin-PPXE luminescence, 60 min; series mostly up to 57.1 µM; activity change, positive = activation: at the top concentration
Procedure, shortened: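 20nM CYP3A4 + 25uM Luciferin-PPXE (=KM), 200mM KPO4; cpd 10 min RT; NADPH regen, 60 min RT; stop w/ detection buffer, 20 min; luminescence. Normalized to 57 uM ketoconazole.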

| SMILES | activity change, positive = activation |
| --- | --- |
| CC(N)C(=O)OC(C)(C)Cc1ccc(Cl)cc1 (centres undefined) | -81.4% |
| Clc1ccccc1-c1nc(-c2ccncc2)no1 | -40.1% [at 11.4 µM] |
| Nc1cc(-c2ccncc2)c[nH]c1=O | -80.6% |
| O=c1cc(-c2ccccc2)oc2c(O)c(O)ccc12 | -59.6% |
| O=C(/C=C/c1ccc(O)c(O)c1)OCCc1ccccc1 | -35.4% |
| COc1cccc(OC)c1OCCNCC1COc2ccccc2O1 (centres undefined) | -73% |
| O=C(Nc1ccncc1)c1cc([N+](=O)[O-])ccc1Cl | -100% |

Molecular target: Cytochrome P450 2D6 (Homo sapiens) (UniProt P10635)
Sequence (P10635 whole entry, looked up): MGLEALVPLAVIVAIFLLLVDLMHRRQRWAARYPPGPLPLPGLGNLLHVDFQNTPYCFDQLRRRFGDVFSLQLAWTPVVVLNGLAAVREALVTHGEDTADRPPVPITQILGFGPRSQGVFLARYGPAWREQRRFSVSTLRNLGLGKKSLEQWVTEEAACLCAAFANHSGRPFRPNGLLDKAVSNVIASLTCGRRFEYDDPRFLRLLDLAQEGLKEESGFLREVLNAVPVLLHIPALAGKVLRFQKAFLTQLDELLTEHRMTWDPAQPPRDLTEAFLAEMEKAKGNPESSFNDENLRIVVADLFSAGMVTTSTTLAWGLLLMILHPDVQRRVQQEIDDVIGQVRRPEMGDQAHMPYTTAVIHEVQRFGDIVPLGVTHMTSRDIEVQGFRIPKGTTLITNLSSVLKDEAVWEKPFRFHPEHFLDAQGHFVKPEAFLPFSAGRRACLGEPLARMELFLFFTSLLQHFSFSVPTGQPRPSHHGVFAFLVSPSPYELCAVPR
Test: qHTS Assay for Inhibitors and Substrates of Cytochrome P450 2D6 (AID 891); note: nearly all actives have a fitted effect of over 60% in size; note: potency is the fitted concentration of half-maximal effect;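 for activity change, negative = inhibition: luciferin methyl ether substrate demethylated by CYP2D6 with NADPH regeneration; % is set by controls: 0 for no effect and ±100 for the full control effect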
Details: recombinant CYP2D6, luciferin-ME EGE luminescence; series mostly up to 57.1 µM; activity change, negative = inhibition: at the top concentration
Procedure, shortened: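 Human CYP2D6 (5 nM) with 30 uM Luciferin-ME EGE (at Km) in 100 mM KPO4, compound preincubated 10 min, then NADPH regeneration system for 60 min at room temperature. Luciferin read by luminescence; normalized to 1.43 uM quinidine.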

| SMILES | activity change, negative = inhibition [%] | Potency | outcome |
| --- | --- | --- | --- |
| N=c1ccn2c(n1)O[C@H]1[C@H](O)[C@@H](CO)O[C@H]12 | -2.19 |  |  |
| COc1ccccc1N1CCN(CCN(C(=O)c2ccc(I)cc2)c2ccccn2)CC1 |  | 3.98 µM (active) |  |
| CCCSc1ccc2nc(NC(=O)OC)[nH]c2c1 |  |  | inactive |
| Cc1nc2sccn2c(=O)c1CCN1CCC(=C(c2ccccc2)c2ccc(F)cc2)CC1 |  | 7.94 µM (active) |  |

Molecular target: Cytochrome P450 2C19 (Homo sapiens) (UniProt P33261)
Sequence (P33261 whole entry, looked up): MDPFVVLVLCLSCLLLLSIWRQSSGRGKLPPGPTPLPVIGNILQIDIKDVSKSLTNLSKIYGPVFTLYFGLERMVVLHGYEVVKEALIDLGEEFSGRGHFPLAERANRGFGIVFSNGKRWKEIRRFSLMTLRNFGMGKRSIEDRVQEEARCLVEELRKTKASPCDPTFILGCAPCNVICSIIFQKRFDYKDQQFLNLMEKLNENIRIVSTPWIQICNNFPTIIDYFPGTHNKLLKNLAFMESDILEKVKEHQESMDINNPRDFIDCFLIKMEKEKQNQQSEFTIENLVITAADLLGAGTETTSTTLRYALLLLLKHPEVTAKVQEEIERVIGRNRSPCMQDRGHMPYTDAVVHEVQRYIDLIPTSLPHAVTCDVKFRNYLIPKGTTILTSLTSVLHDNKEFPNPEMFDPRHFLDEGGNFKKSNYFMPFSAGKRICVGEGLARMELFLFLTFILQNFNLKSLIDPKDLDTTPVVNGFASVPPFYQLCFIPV
Test: qHTS Assay for Inhibitors and Substrates of Cytochrome P450 2C19 (AID 899); note: nearly all actives have a fitted effect of over 60% in size; note: potency is the fitted concentration of half-maximal effect; for activity, negative = inhibition: % is set by controls: 0 for no effect and ±100 for the full control effect
Details: recombinant CYP2C19, luciferin-H EGE luminescence; series mostly up to 57.1 µM; activity, negative = inhibition: at the top concentration
Procedure, shortened: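 Human CYP2C19 (5nM) with Luciferin-H EGE at 10uM (its KM) in 50mM KPO4 was preincubated with compound for 10 min at 37C. NADPH regeneration started a 60 min 37C reaction. Luciferin was read by luminescence, normalized to 57uM ketoconazole.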

| SMILES | Potency | activity, negative = inhibition [%] | outcome |
| --- | --- | --- | --- |
| Clc1ccccc1-c1nc(-c2ccncc2)no1 | 0.0631 µM (active) |  |  |
| Nc1cc(-c2ccncc2)c[nH]c1=O | 5.01 µM (active) |  |  |
| CCC1C(=O)OCC1Cc1cncn1C (centres undefined) | 7.94 µM (active) |  |  |
| N=c1ccn2c(n1)O[C@H]1[C@H](O)[C@@H](CO)O[C@H]12 |  | 46.9 |  |
| CCCSc1ccc2nc(NC(=O)OC)[nH]c2c1 |  |  | inactive |

Test system: not listed separately
Test: Confirmation and Secondary Assay for Modulators of Hemoglobin Beta Chain Splicing at IVS2 654 locus (AID 910);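 note: per-well total GFP intensity by laser scanning cytometry after 2-day treatment; % of control where 0% means no effect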
Details: HeLa EGFP-654 splicing reporter, GFP fluorescence, 48 h; series mostly up to 46.1 µM; activation (splicing correction): at the top concentration
Procedure, shortened: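 HeLa cells stably carrying EGFP interrupted by mutant beta-globin IVS2-654 intron (CMV-driven) were treated with compound for 2 days at 37C; corrected splicing was scored as total peak GFP intensity per well (488 nm excitation, 500-520 nm emission).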

| SMILES | activation (splicing correction) | outcome |
| --- | --- | --- |
| Cc1c(N)c(=O)n(-c2ccccc2)n1C | -2.47% |  |
| Oc1c(Br)cc(Br)c2cccnc12 | -6.08% |  |
| N=C(N)N | 1.24% [at 38.3 µM] |  |
| CC(N)C(=O)OC(C)(C)Cc1ccc(Cl)cc1 (centres undefined) | 0.329% |  |
| CCCCCCOc1ccccc1C(N)=O | -8.66% |  |
| Nc1cc(-c2ccncc2)c[nH]c1=O | 5.97% |  |
| CC1OC1P(=O)(O)O (centres undefined) | 4.9% |  |
| O=c1cc(-c2ccccc2)oc2c(O)c(O)ccc12 | -5.64% |  |
| COc1cc(NC(C)CCCN)c2ncccc2c1 (centres undefined) | -2.19% |  |
| O=C(OCc1ccccc1)c1ccccc1 | 13.1% |  |
| Nc1nc(Cl)nc2c1ncn2[C@@H]1O[C@H](CO)[C@@H](O)[C@H]1O | 1.26% [at 38.3 µM] |  |
| CC(C(=O)O)c1ccc(C(=O)c2cccs2)cc1 (centres undefined) | 10.5% |  |
| CN1C2CCC1CC(OC(=O)C(O)c1ccccc1)C2 (centres undefined) | 0.681% |  |
| CCCCC1C(=O)N(c2ccccc2)N(c2ccc(O)cc2)C1=O (centres undefined) | 9.04% |  |
| O=C(/C=C/c1ccc(O)cc1)c1ccc(O)cc1O | 16.7% |  |
| CCCSc1ccc2nc(NC(=O)OC)[nH]c2c1 | -1.83% |  |
| CN1CCc2cccc3c2C1Cc1ccc(O)c(O)c1-3 (centres undefined) | -1.41% |  |
| CC(C(=O)O)c1ccc2c(c1)[nH]c1ccc(Cl)cc12 (centres undefined) | -2.7% |  |
| Cc1c(Nc2ncccc2C(=O)O)cccc1C(F)(F)F | 2.18% |  |
| Cc1ccc(C(=O)c2ccc(CC(=O)O)n2C)cc1 | 7.58% |  |
| O=C(/C=C/c1ccc(O)c(O)c1)OCCc1ccccc1 | -3.12% [at 38.3 µM] |  |
| Nc1ccc(C(=O)O)c(O)c1 |  | inactive |
| COc1cccc(OC)c1OCCNCC1COc2ccccc2O1 (centres undefined) | -0.43% [at 38.3 µM] |  |
| O=C(O)c1ccccc1Nc1cccc(C(F)(F)F)c1 | -8.57% |  |

Test system: not listed separately
Test: Confirmation and Secondary Assay for Modulators of Hemoglobin Beta Chain Splicing at IVS2 705 locus (AID 930);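 note: HeLa cells stably expressing the EGFP-705 splicing reporter; GFP fluorescence per well restored by corrected splicing of the IVS2-705 intron in EGFP; % of control where 0% means no effect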
Details: HeLa EGFP-705 splicing reporter, GFP fluorescence, 48 h; series mostly up to 46.1 µM; activation: at the top concentration
Procedure, shortened: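 Per-well GFP, captured at 1 x 8 µm resolution with 488 nm excitation, served as the read-out for HeLa EGFP-705 cells incubated 2 days with test compound versus DMSO.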

| SMILES | activation | outcome |
| --- | --- | --- |
| Cc1c(N)c(=O)n(-c2ccccc2)n1C | 0.817% |  |
| Oc1c(Br)cc(Br)c2cccnc12 | -1.06% |  |
| N=C(N)N | -0.399% [at 38.3 µM] |  |
| CC(N)C(=O)OC(C)(C)Cc1ccc(Cl)cc1 (centres undefined) | 0.695% |  |
| CCCCCCOc1ccccc1C(N)=O | -0.251% |  |
| Nc1cc(-c2ccncc2)c[nH]c1=O | 0.243% |  |
| CC1OC1P(=O)(O)O (centres undefined) | 1.78% |  |
| O=c1cc(-c2ccccc2)oc2c(O)c(O)ccc12 | -1.06% |  |
| COc1cc(NC(C)CCCN)c2ncccc2c1 (centres undefined) | 2.93% |  |
| O=C(OCc1ccccc1)c1ccccc1 | -0.0041% |  |
| Nc1nc(Cl)nc2c1ncn2[C@@H]1O[C@H](CO)[C@@H](O)[C@H]1O | -0.304% [at 38.3 µM] |  |
| CC(C(=O)O)c1ccc(C(=O)c2cccs2)cc1 (centres undefined) | 0.284% |  |
| CN1C2CCC1CC(OC(=O)C(O)c1ccccc1)C2 (centres undefined) | -0.375% |  |
| CCCCC1C(=O)N(c2ccccc2)N(c2ccc(O)cc2)C1=O (centres undefined) | 3.64% |  |
| O=C(/C=C/c1ccc(O)cc1)c1ccc(O)cc1O | 0.731% |  |
| CCCSc1ccc2nc(NC(=O)OC)[nH]c2c1 | -0.196% |  |
| CN1CCc2cccc3c2C1Cc1ccc(O)c(O)c1-3 (centres undefined) | 4.91% |  |
| CC(C(=O)O)c1ccc2c(c1)[nH]c1ccc(Cl)cc12 (centres undefined) | 2.68% |  |
| Cc1c(Nc2ncccc2C(=O)O)cccc1C(F)(F)F | 0.768% |  |
| Cc1ccc(C(=O)c2ccc(CC(=O)O)n2C)cc1 | -1.01% |  |
| O=C(/C=C/c1ccc(O)c(O)c1)OCCc1ccccc1 | -1.03% [at 38.3 µM] |  |
| Nc1ccc(C(=O)O)c(O)c1 |  | inactive |
| COc1cccc(OC)c1OCCNCC1COc2ccccc2O1 (centres undefined) | -0.0559% [at 38.3 µM] |  |
| O=C(O)c1ccccc1Nc1cccc(C(F)(F)F)c1 | -0.539% |  |
